Experimental data as given in PubChem BioAssay AID1159580 (chemical genetic matrix, 2015).
The whole screen tested about 5,500 compounds, of which about 2,000 (36%) were called active. Roughly 18% stayed inconclusive and do not appear here. Some of the results follow. Unmarked numbers belong to inactive results. Rule as the data show it: active = normalized growth mostly below about 0.91 (no sharp cut-off); inconclusive = no clear call, values can overlap the other calls; inactive = mostly above about 0.92.

Assay: chemical genetic growth profiling, strain panel (AID 1159580);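 also: tested at 20 µM; growth read once vehicle control cultures reached saturation at 30 °C; 1 = growth at the plate median or of vehicle wells; lower values mean less growth of the strain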
Conditions: growth OD
[1] = S. cerevisiae deletion strains, locus YDL101C, strain DUN1, active compounds read low
[2] = S. cerevisiae deletion strains, locus YHR030C, strain SLT2, active compounds read low

SMILES: CC(C)(C)C1=NN(c2nc3ccc(Cl)cc3s2)C(=O)C1
- normalized growth (S. cerevisiae deletion strains, locus YAR019C, strain CDC15, active compounds read low): 0.484 (active)
- normalized growth (S. cerevisiae deletion strains, locus YBL105C, strain PKC1, active compounds read low): 0.0905 (active)
- normalized growth (S. cerevisiae deletion strains, locus YBR135W, strain CKS1, active compounds read low): 0.0897 (active)
- normalized growth (S. cerevisiae deletion strains, locus YBR136W, strain MEC1, active compounds read low): 0.102 (active)
- normalized growth (S. cerevisiae deletion strains, locus YBR160W, strain CDC28, active compounds read low): 0.111 (active)
- normalized growth (S. cerevisiae deletion strains, locus YDL017W, strain CDC7, active compounds read low): 0.0926 (active)
- normalized growth (S. cerevisiae deletion strains, locus YDL028C, strain MPS1, active compounds read low): 0.105 (active)
- normalized growth [1]: 0.496 (active)
- normalized growth (S. cerevisiae deletion strains, locus YDL108W, strain KIN28, active compounds read low): 0.516 (active)
- normalized growth (S. cerevisiae deletion strains, locus YDL132W, strain cdc53, active compounds read low): 0.436 (active)
- normalized growth (S. cerevisiae deletion strains, locus YDL214C, strain PRR2, active compounds read low): 0.104 (active)
- normalized growth (S. cerevisiae deletion strains, locus YDR052C, strain DBF4, active compounds read low): 0.116 (active)
- normalized growth (S. cerevisiae deletion strains, locus YDR054C, strain cdc34, active compounds read low): 0.225 (active)
- normalized growth (S. cerevisiae deletion strains, locus YDR226W, strain ADK1, active compounds read low): 0.898
- normalized growth (S. cerevisiae deletion strains, locus YDR477W, strain SNF1, active compounds read low): 0.11 (active)
- normalized growth (S. cerevisiae deletion strains, locus YER123W, strain YCK3, active compounds read low): 0.0976 (active)
- normalized growth (S. cerevisiae deletion strains, locus YER133W, strain GLC7, active compounds read low): 0.11 (active)
- normalized growth (S. cerevisiae deletion strains, locus YFL009W, strain cdc4, active compounds read low): 0.11 (active)
- normalized growth (S. cerevisiae deletion strains, locus YFL029C, strain CAK1, active compounds read low): 0.0958 (active)
- normalized growth (S. cerevisiae deletion strains, locus YFR003C, strain YPI1, active compounds read low): 0.0998 (active)
- normalized growth (S. cerevisiae deletion strains, locus YFR019W, strain FAB1, active compounds read low): 0.109 (active)
- normalized growth (S. cerevisiae deletion strains, locus YFR028C, strain CDC14, active compounds read low): 0.101 (active)
- normalized growth (S. cerevisiae deletion strains, locus YGR040W, strain KSS1, active compounds read low): 0.121 (active)
- normalized growth (S. cerevisiae deletion strains, locus YGR052W, strain FMP48, active compounds read low): 0.114 (active)
- normalized growth (S. cerevisiae deletion strains, locus YGR092W, strain DBF2, active compounds read low): 0.0994 (active)
- normalized growth [2]: 0.106 (active)
- normalized growth (S. cerevisiae deletion strains, locus YHR079C, strain IRE1, active compounds read low): 0.111 (active)
- normalized growth (S. cerevisiae deletion strains, locus YHR082C, strain KSP1, active compounds read low): 0.121 (active)
- normalized growth (S. cerevisiae deletion strains, locus YHR205W, strain SCH9, active compounds read low): 0.00427 (active)
- normalized growth (S. cerevisiae deletion strains, locus YIL147C, strain SLN1, active compounds read low): 0.104 (active)
- normalized growth (S. cerevisiae deletion strains, locus YJL095W, strain BCK1, active compounds read low): 0.104 (active)
- normalized growth (S. cerevisiae deletion strains, locus YJL128C, strain PBS2, active compounds read low): 0.103 (active)
- normalized growth (S. cerevisiae deletion strains, locus YJL157C, strain FAR1, active compounds read low): 0.101 (active)
- normalized growth (S. cerevisiae deletion strains, locus YJR016C, strain ILV3, active compounds read low): 0.118 (active)
- normalized growth (S. cerevisiae deletion strains, locus YJR066W, strain TOR1 (second series), active compounds read low): 0.0988 (active)
- normalized growth (S. cerevisiae deletion strains, locus YJR066W, strain TOR1, active compounds read low): 0.108 (active)
- normalized growth (S. cerevisiae deletion strains, locus YKL048C, strain ELM1, active compounds read low): 0.119 (active)
- normalized growth (S. cerevisiae deletion strains, locus YKL067W, strain YNK1, active compounds read low): 0.144 (active)
- normalized growth (S. cerevisiae deletion strains, locus YKL101W, strain HSL1, active compounds read low): 0.0952 (active)
- normalized growth (S. cerevisiae deletion strains, locus YKL193C, strain SDS22, active compounds read low): 0.093 (active)
- normalized growth (S. cerevisiae deletion strains, locus YKL203C, strain TOR2, active compounds read low): 0.1 (active)
- normalized growth (S. cerevisiae deletion strains, locus YLR113W, strain HOG1, active compounds read low): 0.14 (active)
- normalized growth (S. cerevisiae deletion strains, locus YLR133W, strain CKI1, active compounds read low): 0.107 (active)
- normalized growth (S. cerevisiae deletion strains, locus YLR403W, strain SFP1, active compounds read low): 0.00206 (active)
- normalized growth (S. cerevisiae deletion strains, locus YML070W, strain DAK1, active compounds read low): 0.1 (active)
- normalized growth (S. cerevisiae deletion strains, locus YMR001C, strain CDC5, active compounds read low): 0.15 (active)
- normalized growth (S. cerevisiae deletion strains, locus YMR205C, strain PFK2 (second series), active compounds read low): 0.0849 (active)
- normalized growth (S. cerevisiae deletion strains, locus YMR277W, strain FCP1, active compounds read low): 0.262 (active)
- normalized growth (S. cerevisiae deletion strains, locus YNL006W, strain LST8, active compounds read low): 0.12 (active)
- normalized growth (S. cerevisiae deletion strains, locus YNL020C, strain ARK1, active compounds read low): 0.107 (active)
- normalized growth (S. cerevisiae deletion strains, locus YNL161W, strain CBK1, active compounds read low): 0.429 (active)
- normalized growth (S. cerevisiae deletion strains, locus YNL183C, strain NPR1, active compounds read low): 0.105 (active)
- normalized growth (S. cerevisiae deletion strains, locus YNL207W, strain RIO2, active compounds read low): 0.179 (active)
- normalized growth (S. cerevisiae deletion strains, locus YNL222W, strain SSU72, active compounds read low): 0.504 (active)
- normalized growth (S. cerevisiae deletion strains, locus YNL307C, strain MCK1 (second series), active compounds read low): 0.107 (active)
- normalized growth (S. cerevisiae deletion strains, locus YOL078W, strain AVO1, active compounds read low): 0.0851 (active)
- normalized growth (S. cerevisiae deletion strains, locus YOL136C, strain PFK27, active compounds read low): 0.111 (active)
- normalized growth (S. cerevisiae deletion strains, locus YOR061W, strain CKA2, active compounds read low): 0.0975 (active)
- normalized growth (S. cerevisiae deletion strains, locus YOR119C, strain RIO1, active compounds read low): 0.114 (active)
- normalized growth (S. cerevisiae deletion strains, locus YOR231W, strain MKK1, active compounds read low): 0.104 (active)
- normalized growth (S. cerevisiae deletion strains, locus YOR329C, strain SCD5, active compounds read low): 0.299 (active)
- normalized growth (S. cerevisiae deletion strains, locus YPL031C, strain PHO85, active compounds read low): 0.0965 (active)
- normalized growth (S. cerevisiae deletion strains, locus YPL153C, strain RAD53, active compounds read low): 0.0988 (active)
- normalized growth (S. cerevisiae deletion strains, locus YPL204W, strain HRR25, active compounds read low): 0.11 (active)
- normalized growth (S. cerevisiae deletion strains, locus YPL209C, strain IPL1, active compounds read low): 0.0986 (active)
- normalized growth (S. cerevisiae deletion strains, locus YPL256C, strain CLN2, active compounds read low): 0.121 (active)
- normalized growth (S. cerevisiae deletion strains, locus YPR025C, strain CCL1, active compounds read low): 0.124 (active)
- normalized growth (S. cerevisiae deletion strains, locus YPR106W, strain ISR1, active compounds read low): 0.199 (active)
- normalized growth (S. cerevisiae deletion strains, locus YPR111W, strain DBF20, active compounds read low): 0.463 (active)
- normalized growth (S. cerevisiae deletion strains, strain NNK1, active compounds read low): 0.106 (active)
- normalized growth (S. cerevisiae deletion strains, strain TSCII, active compounds read low): 0.48 (active)

SMILES: CC(C)(C)NC(=O)N1CCN(c2nc3ccc(Cl)cc3s2)CC1
- normalized growth (S. cerevisiae deletion strains, locus YAL013W, strain DEP1, active compounds read low): 0.952
- normalized growth (S. cerevisiae deletion strains, locus YBR229C, strain ROT2, active compounds read low): 0.979
- normalized growth [1]: 1
- normalized growth (S. cerevisiae deletion strains, locus YDR150W, strain NUM1, active compounds read low): 0.966
- normalized growth (S. cerevisiae deletion strains, locus YEL061C, strain CIN8, active compounds read low): 0.943
- normalized growth (S. cerevisiae deletion strains, locus YGR078C, strain PAC10, active compounds read low): 0.962
- normalized growth [2]: 0.339 (active)
- normalized growth (S. cerevisiae deletion strains, locus YHR087W, strain rtc3, active compounds read low): 0.967
- normalized growth (S. cerevisiae deletion strains, locus YJR043C, strain POL32, active compounds read low): 0.976
- normalized growth (S. cerevisiae deletion strains, locus YJR075W, strain HOC1, active compounds read low): 0.981
- normalized growth (S. cerevisiae deletion strains, locus YKL190W, strain CNB1, active compounds read low): 0.993
- normalized growth (S. cerevisiae deletion strains, locus YLR039C, strain RIC1, active compounds read low): 0.82
- normalized growth (S. cerevisiae deletion strains, locus YLR058C, strain SHM2 (second series), active compounds read low): 1.02
- normalized growth (S. cerevisiae deletion strains, locus YLR085C, strain ARP6, active compounds read low): 0.552 (active)
- normalized growth (S. cerevisiae deletion strains, locus YLR262C, strain YPT6, active compounds read low): 0.913
- normalized growth (S. cerevisiae deletion strains, locus YML094W, strain GIM5, active compounds read low): 0.908
- normalized growth (S. cerevisiae deletion strains, locus YMR219W, strain ESC1, active compounds read low): 1
- normalized growth (S. cerevisiae deletion strains, locus YMR263W, strain SAP30, active compounds read low): 0.992
- normalized growth (S. cerevisiae deletion strains, locus YNL153C, strain GIM3, active compounds read low): 0.943
- normalized growth (S. cerevisiae deletion strains, locus YNL298W, strain CLA4 (second series), active compounds read low): 0.831 (active)
- normalized growth (S. cerevisiae deletion strains, locus YNL322C, strain KRE1, active compounds read low): 1.03
- normalized growth (S. cerevisiae deletion strains, locus YNR030W, strain Alg12, active compounds read low): 0.902
- normalized growth (S. cerevisiae deletion strains, locus YOL006C, strain TOP1, active compounds read low): 0.739
- normalized growth (S. cerevisiae deletion strains, locus YPL055C, strain LGE1, active compounds read low): 0.928
- normalized growth (S. cerevisiae deletion strains, locus YPL241C, strain CIN2, active compounds read low): 0.856 (active)
- normalized growth (S. cerevisiae deletion strains, locus YPR135W, strain CTF4, active compounds read low): 0.662
- normalized growth (S. cerevisiae strains, strain wild type, active compounds read low): 0.97
